Measured values from PubChem BioAssay AID1159580 (chemical genetic matrix, 2015).
“And” between values parts separate entries of the source, which are not always exact repeats. Equal values may be shown once. Out of some 5,500 compounds screened, about 2,000 (36%) were called active. Roughly 18% stayed inconclusive and do not appear here. No stated cut-off is given here; in the data, active means normalized growth mostly below about 0.91 (no sharp cut-off); inconclusive means no clear call, values can overlap the other calls; inactive means mostly above about 0.92. The list shows a part of the results. Some compounds were tested as several samples or in several runs, with calls that do not always agree.

Experiment: chemical genetic growth profiling, strain panel (AID 1159580);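 further: tested at 20 µM; growth read once vehicle control cultures reached saturation at 30 °C; 1 = growth at the plate median or of vehicle wells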
Details: S. cerevisiae deletion strains, growth OD

Measured: normalized growth

CSc1ccc2c(c1)N(CCC1CCCCN1C)c1ccccc1S2 (stereo not given)
inactive: locus YAL021C, strain ccr4, stronger effect = lower value 0.939 | locus YAL030W, strain snc1, stronger effect = lower value 0.985 | locus YAL040C, strain CLN3, stronger effect = lower value 1.07 | locus YBL061C, strain skt5, stronger effect = lower value 0.963 | locus YBR023C, strain chs3, stronger effect = lower value 0.923 | locus YBR171W, strain sec66, stronger effect = lower value 1.03 | locus YBR231C, strain swc5, stronger effect = lower value 0.94 | locus YCL011C, strain gbp2, stronger effect = lower value 0.94 | locus YCL016C, strain dcc1, stronger effect = lower value 0.951 | locus YCL061C, strain MRC1 (second series), stronger effect = lower value 0.991 | locus YCL069W, strain vba3, stronger effect = lower value 1.01 | locus YCR088W, strain abp1, stronger effect = lower value 1.01 | locus YDL005C, strain med2, stronger effect = lower value 1.05 | locus YDL040C, strain nat1, stronger effect = lower value 1.01 | locus YDL185W, strain tfp1, stronger effect = lower value 1.01 | locus YDR001C, strain nth1, stronger effect = lower value 1.02 | locus YDR150W, strain NUM1, stronger effect = lower value 0.972 | locus YDR159W, strain sac3, stronger effect = lower value 0.977 | locus YDR297W, strain sur2, stronger effect = lower value 0.962 | locus YDR334W, strain swr1, stronger effect = lower value 1.04 | locus YDR335W, strain msn5, stronger effect = lower value 0.967 | locus YDR363W, strain ESC2, stronger effect = lower value 0.894 | locus YDR392W, strain spt3, stronger effect = lower value 1.12 | locus YEL003W, strain gim4, stronger effect = lower value 0.971 | locus YEL037C, strain rad23, stronger effect = lower value 1.01 | locus YEL061C, strain CIN8 (second series), stronger effect = lower value 1.02 | locus YER002W, strain NOP16, stronger effect = lower value 1.01 | locus YER016W, strain bim1, stronger effect = lower value 0.992 | locus YER110C, stronger effect = lower value 0.916 | locus YER111C, strain swi4, stronger effect = lower value 1.01 | locus YER155C, strain BEM2 (second series), stronger effect = lower value 1.05 | locus YGL078C, strain dbp3, stronger effect = lower value 1.01 | locus YGL167C, strain pmr1, stronger effect = lower value 1.01 | locus YGL173C, strain kem1, stronger effect = lower value 0.966 | locus YGL227W, strain vid30, stronger effect = lower value 1.04 | locus YGL240W, strain doc1, stronger effect = lower value 0.955 | locus YGL253W, strain hxk2, stronger effect = lower value 0.948 | locus YHR013C, strain ard1, stronger effect = lower value 1.01 | locus YHR079C, strain IRE1, stronger effect = lower value 0.979 | locus YHR142W, strain chs7, stronger effect = lower value 0.962 | locus YIL125W, strain kgd1, stronger effect = lower value 1.01 | locus YJL092W, strain hpr5, stronger effect = lower value 0.994 | locus YJL115W, strain asf1, stronger effect = lower value 1.01 | locus YJL129C, strain trk1, stronger effect = lower value 1.07 | locus YJL154C, strain vps35, stronger effect = lower value 1.03 | locus YJL164C, strain tpk1, stronger effect = lower value 0.977 | locus YJL166W, strain qcr8, stronger effect = lower value 0.97 | locus YJL187C, strain SWE1, stronger effect = lower value 0.939 | locus YJR066W, strain TOR1, stronger effect = lower value 0.937
0.0681 (active) and 0.997 (inactive): locus YJL095W, strain BCK1, stronger effect = lower value
0.194 (active) and 1.01 (inactive): locus YGR078C, strain PAC10, stronger effect = lower value
active: locus YAL013W, strain DEP1, stronger effect = lower value 0.161 and 0.864 | locus YAL026C, strain drs2, stronger effect = lower value 0.23 | locus YBR009C, strain hhf1, stronger effect = lower value 0.877 | locus YBR021W, strain FUR4, stronger effect = lower value 0.195 | locus YBR229C, strain ROT2, stronger effect = lower value 0.451 | locus YBR279W, strain paf1, stronger effect = lower value 0.924 | locus YCL029C, strain bik1, stronger effect = lower value 0.169 | locus YDL035C, strain GPR1, stronger effect = lower value 0.0738 | locus YDL074C, strain BRE1, stronger effect = lower value 0.0864 | locus YDL101C, strain DUN1, stronger effect = lower value 0.0947 | locus YDL134C, strain PPH21, stronger effect = lower value 0.0681 | locus YDL192W, strain arf1, stronger effect = lower value 0.0652 | locus YDR069C, strain doa4, stronger effect = lower value 0.891 | locus YDR101C, strain arx1, stronger effect = lower value 0.419 | locus YDR137W, strain rgp1, stronger effect = lower value 1.35 [resistant] | locus YDR162C, strain NBP2, stronger effect = lower value 0.0524 | locus YDR195W, strain ref2 1.37 [resistant] | locus YDR318W, strain mcm21, stronger effect = lower value 0.116 | locus YDR388W, stronger effect = lower value 0.0641 | locus YDR502C, strain sam2, stronger effect = lower value 0.123 | locus YEL061C, strain CIN8, stronger effect = lower value 0.196 | locus YER015W, strain faa2, stronger effect = lower value 0.842 | locus YER155C, strain BEM2, stronger effect = lower value 0.789 | locus YER167W, strain BCK2, stronger effect = lower value 0.118 | locus YFR010W, strain ubp6, stronger effect = lower value 0.781 | locus YGL086W, strain mad1, stronger effect = lower value 0.0828 | locus YGL248W, strain PDE1, stronger effect = lower value 0.0643 | locus YGR135W, strain pre9, stronger effect = lower value 0.189 | locus YGR229C, strain SMI1, stronger effect = lower value 0.06 | locus YGR252W, strain gcn5, stronger effect = lower value 0.161 | locus YHR027C, strain rpn1, stronger effect = lower value 0.844 | locus YHR079C, strain IRE1 (second series), stronger effect = lower value 0.374 | locus YHR094C, strain hxt1, stronger effect = lower value 0.304 | locus YHR129C, strain ARP1, stronger effect = lower value 0.0924 | locus YHR200W, strain rpn10, stronger effect = lower value 0.26 | locus YIL066C, strain RNR3, stronger effect = lower value 0.0646 | locus YIL073C, strain SPO22, stronger effect = lower value 0.0996 | locus YIR030C, strain dcg1, stronger effect = lower value 0.227 | locus YJL095W, strain BCK1 (second series), stronger effect = lower value 0.894 | locus YJL134W, strain LCB3, stronger effect = lower value 0.9 | locus YJL168C, strain set2, stronger effect = lower value 0.098 | locus YJL187C, strain SWE1 (second series), stronger effect = lower value 0.0709 | locus YJR043C, strain POL32, stronger effect = lower value 0.0862
0.0522 (active) and 0.997 (inactive): locus YHR030C, strain SLT2, stronger effect = lower value
